In PubChem BioAssay (NCI) one finds growth data, which are given here for 17 compounds.

Compounds without any hit were thinned out: in the full panel of roughly 83,000, 20% have a hit.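 Cell lines were cultured in 96-well plates, exposed to a single compound concentration, and assessed for percent growth 48 hours later.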 A number with no mark means an inactive call. The source made the active and inactive calls. How the source made its calls: active means growth percent below 10; inactive means the rest.

Test in all cases: NCI-60 one-dose screen, 48 h (100 = growth as untreated, 0 = no growth, -100 = all killed)
Conditions in all cases: 10 µM unless noted

Test [1] concerns SR leukemia.
In test [2] the test system is RPMI-8226 leukemia.
The subject of test [3] is OVCAR-8 ovarian.
For test [4], the system named is OVCAR-5 ovarian.
Test [5] deals with OVCAR-4 ovarian.
Test [6] deals with SK-OV-3 ovarian.
Test [7] relates to IGROV1 ovarian.
In test [8] the test system is OVCAR-3 ovarian.
The subject of test [9] is HS 578T breast.
For test [10], the system named is NCI/ADR-RES ovarian.
Test [11] has as its system T-47D breast.
Test [12] deals with BT-549 breast.
Test [13] concerns MDA-MB-435 melanoma.
Test [14] has as its system SW-620 colon.
In test [15] the test system is HCT-116 colon.
The test system of test [16] is HCC-2998 colon.
Test [17] relates to KM12 colon.
Test [18] relates to MCF7 breast.

With `CCCCCCCCCCCCCCCC(N)c1ccccc1` (centres undefined), the growth in test [1] is -26.1% (active); in test [2] it was -27.9% (active); in test [3], -26.3% (active); in test [4] it was 79.7%; in test [5], -15.8% (active); in test [6], 77.1%. Also, the growth in test [7] is -46.6% (active); in [8], -70.2% (active); in test [9] it was 60.6%; in [10], -31.1% (active); in test [11] it was 33.5%; in [12] it was 92.9%. Further, the growth is 6.53% (active) in test [13]; -49.3% (active) in test [14]; -100% (active) in test [15]; -98.2% (active) in test [16]; -75.4% (active) in test [17].
For `CCN(c1ccc(Cl)cc1)c1nc(-c2ccc([N+](=O)[O-])cc2)cs1`, the growth in test [1] was 83.4%; in test [2] it was 91.5%; in [3], 103%; in test [4], 103%; in [5], 92.7%; in test [6] it was 95.7%. In addition, the growth was 73% in [7]; 102% in test [8]; 87% in [9]; 101% in test [10]; 77.2% in [11]; 115% in [12]. The growth was 103% in test [13]; 91.7% in [14]; 97.9% in [15]; 98.7% in [16]; 93.2% in test [17].
Regarding `O=S(=O)(NCCNc1nccc(-c2c(-c3cccc(F)c3)nc3occn23)n1)c1ccc(Br)cc1`, the growth in [1] is 65.6%; in test [2], 62.3%; in [3], 80.2%; in test [4], 93.8%; in test [5] it was 93.9%; in test [6] it was 99.8%. Further, the growth was 57.7% in test [7]; 90.1% in [8]; 74.6% in test [9]; 89.8% in test [10]; 76.7% in test [11]; 103% in test [12]. For the same compound, the growth was 68.5% in test [13]; 91.8% in test [14]; 69.1% in [15]; 106% in test [16]; 88.9% in test [17].
For the compound `C[C@]12CC[C@@H]3c4ccc(O)c([N+](=O)[O-])c4CC[C@H]3[C@@H]1CCC2=O`, the growth in test [1] is 115%; in test [2], 90.5%; in test [3] it was 112%; in test [4], 92%; in test [5], 81.1%; in test [6], 123%. The growth is 80.6% in test [7]; 104% in test [8]; 78% in test [9]; 94.9% in test [10]; 115% in test [11]; 78.3% in test [12]. The growth in test [13] is 95.4%; in test [14], 100%; in test [15], 105%; in test [16], 94.1%; in [17] it was 91.1%.
For the compound `CCN(CC)CCNC(=O)c1cn2ncnc(Oc3ccc(NC(=O)Nc4ccc(Cl)c(C(F)(F)F)c4)c(F)c3)c2c1C`, the growth in [1] was -32.3% (active); in test [2], -16.6% (active); in test [3] it was 45.4%; in test [4], 54.6%; in test [5], 6.15% (active); in [6] it was 82%. The growth in [7] was -36.6% (active); in test [8] it was -3.03% (active); in test [9] it was -7.92% (active); in test [10] it was 56.8%; in [11], 64.5%; in test [12], 30.3%. Besides, the growth in test [13] is -78.8% (active); in test [14] it was -62.1% (active); in [15], -79.3% (active); in [16] it was -88.9% (active); in test [17], -30.5% (active).
For the compound `CCC(C)N(c1ccc(Cl)cc1)c1nc(-c2ccc(Br)cc2)cs1` (centres undefined), the growth was 83.5% in test [1]; 82.8% in [2]; 96.7% in test [3]; 103% in test [4]; 96.5% in test [5]; 92.5% in [6]. The growth in [7] is 82.1%; in [8], 107%; in [9] it was 91.3%; in test [10], 102%; in test [11], 78.7%; in test [12], 121%. Further, the growth in test [13] is 101%; in [14] it was 95.5%; in [15], 91%; in [16] it was 108%; in test [17], 91.5%.
On to `CCCCCC(=O)OCC(=O)O[C@@H]1C[C@]2(C(C)C)O[C@@]1(C)[C@@H]1CC[C@@H](C)[C@H]1[C@@H]2OC(=O)/C=C/c1ccccc1`, for which the growth in [1] is 76.3%; in test [2] it was 66.8%; in test [3], 19.9%; in [4], 112%; in [5], 75.7%; in test [6], 87.9%. The growth in [7] is 86.7%; in test [8] it was 52.9%; in test [9] it was -15.5% (active); in test [10], 21.7%; in [11], 21.4%; in [12] it was 12.6%. For the same compound, the growth was 99.4% in test [13]; 48.9% in test [14]; 26.8% in test [18]; 74% in [15]; 85% in test [17].
Consider `O=C(Nc1ncc(Cc2ccc(Cl)c(C(F)(F)F)c2)s1)c1ccc2nnsc2c1`, for which the growth in [1] was 57%; in test [2], 40.8%; in [3], 54.8%; in test [4] it was 55.8%; in test [5], 50.7%; in [6], 62.5%. In addition, the growth in [7] was 67.9%; in test [8], 58.5%; in test [9] it was 84%; in test [10] it was 40.9%; in [11], 24.8%; in test [12] it was 65.5%. Moreover, the growth is 22.6% in [13]; 44.3% in test [14]; 45% in test [15]; 10.6% in test [16]; 37.8% in [17].
For `C=CCn1cc(-c2nc3ccccc3s2)c2cc(-c3ccc4c5c(cccc35)C(=O)N(N)C4=O)ccc21`, the growth in [1] was 89.7%; in [2], 99.3%; in [3], 102%; in test [4] it was 103%; in test [5], 97.8%; in test [6] it was 95.3%. In addition, the growth in [7] was 69.8%; in [8], 100%; in test [9] it was 103%; in [10] it was 96.5%; in test [11], 78.2%; in test [12] it was 94.4%. Besides, the growth was 103% in [13]; 98.5% in test [14]; 96.6% in test [15]; 102% in [16]; 100% in [17].
Consider `CCCCCOc1ccc(C(=O)/C(Br)=C/C(=O)O)cc1`, for which the growth in test [1] is 91.9%; in test [2], 77.8%; in [3] it was 114%; in test [4] it was 108%; in test [5] it was 105%; in [6] it was 109%. The growth in test [7] is 85.6%; in [8] it was 100%; in test [9], 102%; in test [10], 95%; in [11] it was 92.6%; in [12] it was 110%. Also, the growth in test [13] is 104%; in test [14], 111%; in test [18], 91.7%; in [15] it was 89.2%; in test [17] it was 107%.
As for `CCOC(=O)c1cnc2ccccc2c1Cl`, the growth in test [1] is 109%; in test [2] it was 114%; in test [3], 99.6%; in test [4], 98.3%; in test [5], 84.7%; in [6] it was 101%. Further, the growth in test [7] was 122%; in [8] it was 106%; in test [9] it was 92.9%; in test [10], 105%; in test [11] it was 102%; in test [12], 112%. The growth in test [13] was 98.9%; in [14], 90.9%; in test [18], 99.1%; in test [15], 95.7%; in test [17], 101%.
Consider `O=C1N[C@@H]2NC(=[N+]3CCOCC3)N[C@@H]2N1`, for which the growth in test [1] was 111%; in test [2], 106%; in test [3] it was 105%; in test [4], 97.9%; in test [5] it was 107%; in [6], 104%. Moreover, the growth was 104% in test [7]; 117% in test [8]; 98.2% in test [9]; 102% in test [10]; 101% in [11]; 110% in test [12]. In addition, the growth in test [13] was 105%; in test [14], 98.8%; in test [15] it was 104%; in test [16], 108%; in test [17] it was 107%.
Regarding `Cc1ccc(/C=N/Nc2nc(Nc3ccccc3)nc(-n3nc(C)cc3C)n2)cc1`, the growth is 36.2% in test [1]; 32.9% in test [2]; 21.6% in test [3]; 59.5% in test [4]; 27.6% in [5]; 69.3% in test [6]. The growth was 5.33% (active) in test [7]; 14.3% in [8]; 78.9% in test [9]; 13.1% in test [10]; 7.35% (active) in test [11]; -5.91% (active) in test [12]. The growth was 41.8% in test [13]; 48.8% in test [14]; 27.6% in test [15]; 43.1% in [16]; 25.6% in [17].
As for `O=C(/C=C/c1ccccc1)c1cccc(OCCCOc2cccc(C(=O)/C=C/c3ccccc3)c2)c1`, the growth in test [1] was 5.29% (active); in test [2] it was -25.7% (active); in test [3] it was 73.8%; in [4] it was 111%; in [5], 92.5%; in [6] it was 109%. In addition, the growth in [7] is 85.1%; in test [8], 78.8%; in test [9] it was 113%; in [10] it was 96.4%; in [11], 72.1%; in test [12] it was 92%. For the same compound, the growth in test [13] was 101%; in test [14], 54.2%; in test [15], -81.3% (active); in test [16] it was 42.2%; in test [17], 25.7%.
On to `O=C(c1ccccc1)C1C(=O)N2C(=S)N(c3ccccc3)C(=O)C2C1c1ccc(Cl)cc1` (centres undefined), for which the growth is 101% in test [1]; 103% in test [2]; 94.8% in test [3]; 102% in test [4]; 90.8% in test [5]; 88% in [6]. Further, the growth in test [7] is 54.2%; in [8] it was 95.6%; in [9], 88.9%; in test [10] it was 96.4%; in [11], 83.1%; in [12], 88.6%. Also, the growth was 105% in test [13]; 102% in [14]; 96.6% in test [15]; 94.8% in [16]; 104% in test [17].
`O=Nc1c(-c2c(O)[nH]c3ncccc23)[nH]c2ccccc12`: the growth in test [1] was 32.8%; in [2], 69.5%; in [3], 79.6%; in test [4], 67.7%; in test [5], 66.7%; in [6] it was 6.5% (active). Also, the growth was -25.3% (active) in test [7]; 69.3% in [8]; -9.72% (active) in test [9]; 71.8% in [10]; 49.1% in test [11]; 45.2% in test [12]. Further, the growth in [13] was 72.6%; in test [14] it was 62.8%; in test [18], 67.8%; in test [15], 36.9%; in test [17], 15%.
For the compound `Cc1nn(-c2ccccc2)c(Oc2ccccn2)c1-c1nc2ccccc2s1`, the growth was 33.9% in test [1]; 97.5% in [2]; 102% in test [3]; 93.4% in test [4]; 98.7% in test [5]; 97.5% in test [6]. The growth in test [7] is 90.6%; in test [8], 102%; in test [9], 110%; in [10], 98.1%; in [11] it was 88%; in [12], 95.4%. For the same compound, the growth in test [13] is 103%; in test [14], 105%; in [15] it was 91.5%; in test [16], 103%; in test [17], 87.6%.
